Measurements from PubChem BioAssay (NCI).
This is part of a sample that, as a whole, favours compounds with a hit. Of some 83,000 tested, about 20% had one in any assay.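 Step 1: grow cells in 96-well plates. Step 2: add test compound at a single concentration. Step 3: incubate 48 h. Step 4: record percent growth.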 Unmarked numbers belong to inactive results. Calls of active or inactive are those of the source. Rule for the calls: active = growth percent below 10; inactive = the rest.

Tests used:
Assay in all cases: NCI-60 one-dose screen, 48 h (100 = growth as untreated, 0 = no growth, -100 = all killed)
Details in all cases: 10 µM
SK-MEL-2 melanoma = tested on: SK-MEL-2 melanoma
SN12C renal = tested on: SN12C renal
UO-31 renal = tested on: UO-31 renal
TK-10 renal = tested on: TK-10 renal
ACHN renal = tested on: ACHN renal
CAKI-1 renal = tested on: CAKI-1 renal
A498 renal = tested on: A498 renal
CCRF-CEM leukemia = tested on: CCRF-CEM leukemia
MOLT-4 leukemia = tested on: MOLT-4 leukemia
SR leukemia = tested on: SR leukemia
RPMI-8226 leukemia = tested on: RPMI-8226 leukemia
OVCAR-8 ovarian = tested on: OVCAR-8 ovarian
OVCAR-5 ovarian = tested on: OVCAR-5 ovarian
OVCAR-4 ovarian = tested on: OVCAR-4 ovarian
SK-OV-3 ovarian = tested on: SK-OV-3 ovarian
OVCAR-3 ovarian = tested on: OVCAR-3 ovarian
HS 578T breast = tested on: HS 578T breast
NCI/ADR-RES ovarian = tested on: NCI/ADR-RES ovarian
IGROV1 ovarian = tested on: IGROV1 ovarian

Row | SMILES | growth (SK-MEL-2 melanoma) | growth (SN12C renal) [%] | growth (UO-31 renal) | growth (TK-10 renal) | growth (ACHN renal) | growth (CAKI-1 renal) | growth (A498 renal) | growth (CCRF-CEM leukemia) | growth (MOLT-4 leukemia) | growth (SR leukemia) | growth (RPMI-8226 leukemia) | growth (OVCAR-8 ovarian) | growth (OVCAR-5 ovarian) [%] | growth (OVCAR-4 ovarian) | growth (SK-OV-3 ovarian) | growth (OVCAR-3 ovarian) | growth (HS 578T breast) [%] | growth (NCI/ADR-RES ovarian) | growth (IGROV1 ovarian)
1 | COc1ccc(-c2nsc3c2NC(=O)CC3c2cccc(Cl)c2)cc1 (configuration not stated) | -14.4% (active) | 47.8 | 36.8% | 34.9% | 49.9% | 18.4% | 17.8% | 13.8% | 18.2% | 7.99% (active) | 12.4% | 33.7% | 32.8 | 53.2% | 3.46% (active) | 11.4% | 37.6 | 15.7% | 
2 | CC(C)=C1CCC(C)C/C1=N\N=C(N)N (configuration not stated) | 102% | 103 | 81.3% | 98.3% | 105% | 93.3% | 88.6% | 86.9% | 98.8% | 105% | 96.7% | 104% | 110 |  | 106% | 113% | 105 | 101% | 98.6%
3 | COc1cc2nc(Sc3sc(N)nc3C)n(-c3ccc(Oc4ccccc4)cc3)c(=O)c2cc1OC | 107% | 79.7 | 76.1% | 98.1% | 81.5% | 94.1% | 82.1% | 64.5% | 54% | -43.4% (active) | 67.6% | 85% | 106 |  | 114% | 93.5% | 88.5 | 75.2% | 107%
4 | COc1cc(OC)cc(N2CCN(C(=O)Nc3nc4cc(F)ccc4nc3OC)CC2)c1 | 42.1% | 29.6 | 34.5% | 47.5% | 30.2% | 29.7% | -8.09% (active) | 14.7% | 8.4% (active) | 8.23% (active) | 22.7% | 12.7% | 49 |  | 14.4% | -11.8% (active) | 37.6 | -2.42% (active) | 17.6%
5 | Cc1cc(Cl)ccc1Nc1nc(C(F)(F)F)ccc1C(=O)N/N=C/c1ccccc1Cl | 19.2% | 19.6 | 7.23% (active) | 19% | 16% | 5.28% (active) | 21.8% |  | 41.2% | 66% | 50.5% | 21.7% | 30.8 | 29.2% | 10.4% | 16.3% | 17.4 | 8.31% (active) | 21.6%
6 | COc1ccc(/C=C2\SC(=S)N(CCCN3CCOCC3)C2=O)c(OC)c1 | 99% | 93.8 | 86.8% | 104% | 98% | 94.4% | 102% |  | 94.4% | 72.5% | 78.4% |  |  | 91.1% | 105% | 103% | 99.1 | 92.6% | 115%
7 | Fc1cc(-c2ncc(-c3cc(F)c(F)c(F)c3)c(NC3CCCCCC3)n2)cc(F)c1F | 111% | 87.9 | 88.8% | 152% | 106% | 87.6% | 96.8% | 96.2% | 102% | 95.9% | 96.3% |  | 110 | 89.1% | 115% | 110% | 102 | 106% | 110%
8 | O=C(NC1CCN(Cc2ccccc2)CC1)c1cc(-c2ccncc2)nc2ccc(Cl)cc12 | 44.1% | 27.3 | 11.9% | 61.4% | 19.9% | 13.4% | 11% | 2.77% (active) | 7.58% (active) | 8.12% (active) | 21.9% |  | 75.3 | 27.6% | 53.1% | 15.5% | 59.9 | 11.2% | 32.3%
9 | N#Cc1cnc2ccc(NCc3cnc[nH]3)cc2c1Nc1ccc(F)c(Cl)c1 | 32.5% | 46.5 | 51.5% | 11.8% | 24.6% | 43.6% | 52.4% | 71.3% | 79.6% | 66.1% | 83.2% |  | 82.7 | 42.9% | 39.9% | 49.7% | 90.9 | 98.7% | 22.4%
10 | N#C/C(=C/c1cc([N+](=O)[O-])ccc1Cl)C(N)=O | 88.2% | 98.8 | 72.7% | 108% | 105% | 86.9% | 111% | 63.1% | 87.1% | 8.43% (active) | 68.7% |  | 107 | 94.2% | 95.5% | 104% | 113 | 98.2% | 69.9%
11 | COc1cc2ccnc(C=O)c2cc1OC | 83.2% | 77.8 | 13.8% | 50.4% | 51.2% | 47.5% | 111% | -3.23% (active) | 29.7% | 1.19% (active) | 50.6% |  | 93.1 | 80.9% | 106% | 24.9% | 93.4 | 54.4% | 70.5%
12 | CCc1nn2c(-c3cc(OC)c(OC)c(OC)c3)c(-c3cc(OC)c(OC)c(OC)c3)nc2s1 | 44.5% | 85.9 | 81.7% | 73% | 74% | 71.4% | 88.6% | 80.8% | 95.9% | 61.9% | 71.3% |  | 90 | 72.6% | 59.5% | 93.4% | 37.1 | 81.7% | 88.8%
13 | CCCn1c(=O)c2c(nc(-c3cccc(OCCCCl)c3)n2C)n(CCC)c1=O | 75.6% | 37.3 | 27.8% | 36.5% | 3.03% (active) | 43.7% | -10.8% (active) |  | 73.2% | 59.6% | 83.9% |  | 73.1 | 0.205% (active) | 7.41% (active) | 21.7% | 31.4 | 35.9% | 30.2%
14 | COc1cccc(-c2nnc(COc3ccc(-c4nc5ccc(C)cc5[nH]4)cc3OC)o2)c1 | 98.8% | 72.6 | 88.2% | 102% | 25.9% | 94.4% | 71.3% | 2.49% (active) | 25.6% | -25.7% (active) | -12.2% (active) |  |  |  | 101% | 77.4% | 31.1 | 76.8% | 85.1%
15 | COc1ccc(Nc2ccnc(N3CCN(c4ccnc5cc(Cl)ccc45)CC3)n2)cc1 | -19.3% (active) | 14.1 | -1.7% (active) | 4.85% (active) | 11.2% | 6.78% (active) | -6.15% (active) | 2.09% (active) | -48.9% (active) | 1.29% (active) | -23.1% (active) | 0.239% (active) |  |  | 12.7% | 15.8% | 10.4 | -2.96% (active) | -0.0353% (active)
16 | COc1cccc2c1O/C(=C\c1ccc([N+](=O)[O-])s1)C2=O | 43.3% | 70.1 | -0.107% (active) | 73.6% | 67.5% | 90.9% | 109% |  | 75.5% | 8.26% (active) | 25.7% | 24.7% | 101 | 74.2% | 96.6% | -16.7% (active) | 40.8 | 87.5% | 25.9%
17 | Cc1nc(N)sc1Sc1nc2ccc(Cl)cc2c(=O)n1-c1ccc(Oc2ccccc2)cc1 | 96.9% | 73.9 | 61.8% | 89% | 78.5% | 73.5% | 39.9% |  | 44.3% | -44.8% (active) | 68.1% | 75.2% | 87.9 | 40.9% | 104% | 91.3% | 81.9 | 69.9% | 101%
18 | CCCc1c(C)nc2scc(-c3ccc(Cl)cc3)n2c1=O | 95.1% | 96.3 | 73% | 102% | 95.3% | 96.6% | 98.2% | 95% | 87.1% | 83.1% | 96.4% | 107% |  |  | 103% | 104% | 101 | 101% | 107%
